From PubChem BioAssay
Mcl1-Noxa inh = disrupts binding of human Mcl-1 to Noxa peptide; Q07820; TR-FRET Mcl-1/Noxa peptide binding, 2 h; inhibition, % at 21.7 µM; hit rate 1.5% among 220,000; AID 1022;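 active means compounds that cut the protein-peptide binding signal by more than 50% relative to plate controls in a single-dose test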;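 further: His-tagged Mcl-1 with rhodamine Noxa BH3 peptide and terbium anti-His antibody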
Target sequence (Q07820 whole entry, looked up): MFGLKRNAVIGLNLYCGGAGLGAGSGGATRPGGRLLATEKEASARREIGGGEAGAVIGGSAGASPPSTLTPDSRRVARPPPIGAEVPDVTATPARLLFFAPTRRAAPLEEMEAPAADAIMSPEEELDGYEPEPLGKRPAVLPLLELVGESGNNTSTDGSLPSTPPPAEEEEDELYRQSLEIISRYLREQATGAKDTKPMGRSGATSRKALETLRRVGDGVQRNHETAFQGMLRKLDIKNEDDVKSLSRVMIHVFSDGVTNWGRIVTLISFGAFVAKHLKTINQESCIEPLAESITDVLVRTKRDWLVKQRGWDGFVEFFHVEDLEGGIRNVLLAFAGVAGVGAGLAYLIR
p47phox inh = blocks human p47phox regulatory protein of NADPH oxidases; hit rate 0.53% among 220,000; AID 1274; p47phox/p22phox peptide binding, fluorescence polarization, 2 h; P14598; inhibition, % at 24.7 µM
Bim-Mcl-1 = human Bim-Mcl-1 interaction inhibition; Q07820; Bead-based flow cytometry, Bim peptide-Mcl-1 binding; inhibition, % at 10 µM; hit rate 0.1% among 190,000; AID 1009; in the data active means inhibition above about 40%
14-3-3 Bad PPI = disrupts binding of bovine 14-3-3 zeta to phospho-Bad peptide; P63103; TR-FRET 14-3-3zeta/Dy647-pBad peptide displacement, 1 h; inhibition, % at 21.7 µM; hit rate 0.71% among 220,000;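 active means inhibition above about 70%, limit read from the data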
Target sequence (P63103 whole entry, looked up): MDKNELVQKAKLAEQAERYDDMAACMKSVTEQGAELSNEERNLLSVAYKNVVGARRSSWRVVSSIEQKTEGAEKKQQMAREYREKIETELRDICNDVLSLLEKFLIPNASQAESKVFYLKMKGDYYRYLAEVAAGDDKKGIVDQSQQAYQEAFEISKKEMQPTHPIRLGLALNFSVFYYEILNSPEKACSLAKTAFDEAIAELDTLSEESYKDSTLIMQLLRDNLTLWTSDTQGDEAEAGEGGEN
eIF4E-4G inh = inhibitors of eIF4E and eIF4G interaction in translation initiation; P63073+Q04637; TR-FRET eIF4E-eIF4GI(517-606) binding, 2 h; inhibition, % at 21.7 µM; hit rate 0.37% among 220,000
Mcl1-Bid inh = Mcl-1/Bid interaction inhibition | Q07820 | TR-FRET Mcl-1/Bid-Dy647 peptide binding, 1536-well | inhibition, % at 21.7 µM | hit rate 0.97% among 220,000 | AID 1021;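 active means compounds that cut the binding signal by more than half at the single screening dose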;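 further: His-tagged Mcl-1 with europium anti-His antibody binding Bid BH3 peptide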
Of the large screens only hits and unclear results are named; the others gave an inactive call; [ ] = remark or other dose. Hits are enriched below; roughly 3.3% of the tested compounds scored in any of these assays.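 How the source made its calls, unless noted: active means inhibition above about 30% (limit read from the data); inactive means the rest.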

CCOC(=O)c1cc(-c2ccccc2)sc1NC(=O)COC(=O)c1ccc(Cl)c(S(N)(=O)=O)c1	none
COc1ccc(C2=NN(CC(=O)Nc3cc(C)ccc3C)C(=O)CC2)cc1	none (no result: Bim-Mcl-1)
Nc1cc2c(cc1[N+](=O)[O-])OCCO2	none
CCOC(=O)C1CCN(C(=O)N(CC)CC)CC1	none
c1ccc(Cn2nnc3c(NCc4ccc5c(c4)OCO5)ncnc32)cc1	Mcl1-Bid inh 52.2 (no result: Bim-Mcl-1)
N/C(=N/OC(=O)c1ccccc1Cl)c1ncc([N+](=O)[O-])s1	none (no result: Bim-Mcl-1)
O=C(NCc1ccccc1)c1ccc(CS(=O)(=O)Cc2ccccc2F)o1	none
Cc1ccc(NC(=O)c2cc(N3C(=O)C=CC3=O)ccc2N2CCOCC2)cc1Cl	Mcl1-Noxa inh 56
COc1ccccc1N1C(=O)C2ON(c3ccccc3)C(c3ccc(N(C)C)cc3)C2C1=O (centres undefined)	Mcl1-Noxa inh 78
CC(=O)c1c(C(C)=O)c(C)n(C(c2ccccc2)c2ccccc2)c1C	none
O=C(O)c1ccccc1/C=N/NC(=O)c1cc(-c2ccco2)nc2ccccc12	Mcl1-Noxa inh 99, eIF4E-4G inh 45 (no result: Bim-Mcl-1)
CC1(C)C(=O)Nc2ccccc2N1C(=O)Cn1ncc(Cl)c(Cl)c1=O	Mcl1-Noxa inh 58.0 (no result: Bim-Mcl-1)
C/C(CCc1ccccc1)=N/NC(=O)C(=O)NC(C)c1ccccc1 (centres undefined)	none
Cc1ccc(C(C)C)c(OCc2nc(-c3nonc3N)no2)c1	p47phox inh 166, eIF4E-4G inh 53
CC(=O)N(c1ccc(C)cc1)S(=O)(=O)c1ccc(Cl)cc1	none
Nc1ccc(-c2nc3cc([N+](=O)[O-])ccc3o2)cc1	Mcl1-Noxa inh 79.7 (no result: Bim-Mcl-1)
CCOc1cc(/C=C2\SC(=O)N(CC(=O)Nc3ccccc3F)C2=O)cc([N+](=O)[O-])c1O	none
COc1ccc(CCNC(=O)Cn2cnc3c(cnn3-c3ccccc3Cl)c2=O)cc1OC	eIF4E-4G inh 31[fluorescence artefact?]
CCO[C@@H]1OC(C(=O)N2CCOCC2)=C[C@H](c2ccc(C(F)(F)F)cc2)[C@H]1CCCO	none (no result: p47phox inh)
CCc1ccc(NC(=O)CSc2nnc(Cn3c(=O)sc4ccccc43)n2C)cc1	none
CN(C)c1ccc(/C=C/C(=O)c2cc(Cl)ccc2O)cc1	p47phox inh 79.0 (no result: Bim-Mcl-1)
O=C(CN1C(=O)c2cccc3cccc1c23)Nc1ccc(S(=O)(=O)N2CCOCC2)cc1	Mcl1-Bid inh 90
CC(=O)Nc1cccc(NC(=S)Nc2ccc(F)c(Cl)c2)c1	eIF4E-4G inh 92.5
CCOC(=O)CSC1=N/C(=C\c2ccc(OC)c(OC)c2)C(=O)N1C	14-3-3 Bad PPI 74[fluorescence artefact?]
CCN(CC)S(=O)(=O)c1ccc(OC)c(NC(=O)CSc2cc(C)ccc2C)c1	none
COc1ccccc1OCCC(=O)OCC(=O)c1c(N)n(C)c(=O)n(C)c1=O	none
Cc1cccc(NC(=O)CSc2nnnn2-c2ccc3c(c2)OCCO3)n1	none
COc1ccc(NC(=O)c2cc(C3CC3)on2)c(OC)c1	Mcl1-Bid inh 85
CN(CCO)c1ncnc2c1sc1nc(N3CCOCC3)c3c(c12)CCC3	none (no result: Bim-Mcl-1)
CSc1nc(=S)c2[nH]c(=S)[nH]c2[nH]1	Mcl1-Noxa inh 51 (no result: Bim-Mcl-1)
CCCN(CCC)CCNC(=O)c1cc2c(=O)n(CC)c3ccccc3c2s1	eIF4E-4G inh 96.7 (no result: Bim-Mcl-1)
COc1cccc(C(=O)Nc2cccc(C(=O)NCC(C)C)c2)c1	none
O=C(NC(=S)Nc1ccc2c(c1)OCCO2)c1ccccc1F	Mcl1-Bid inh 68
CCC(C)[C@H](NC(=O)NCCC1=CCCCC1)C(=O)O (some centres undefined)	none (no result: Bim-Mcl-1)
Cc1ccc(N=Nc2ccc(N)cc2C)c(S(N)(=O)=O)c1	Mcl1-Noxa inh 51.9 (no result: Bim-Mcl-1)
COc1ccc(S(=O)(=O)c2ccc(OC)cc2)cc1	none
CC[n+]1ccc(C[n+]2ccccc2)c2ccccc21	p47phox inh 78.8
Cc1ccc(NC(=O)Cn2c(-c3ccc(F)cc3)cnc2SCC(=O)Nc2c(C)cccc2C)cc1	none
C/C(N)=C(/C#N)C(=O)COC(=O)CNC(=O)c1ccc(Cl)cc1Cl	none
CCNC(=O)c1ccc(CSc2ccc(Cl)cc2)cc1	eIF4E-4G inh 36
CN(C)c1ccc(NC2=C(Cl)C(=O)c3ccccc3C2=O)cc1	Mcl1-Noxa inh 100
CC(=O)NCCNC(=O)c1ccc(CSc2ccc(Cl)cc2)cc1	none
O=C(NC(=S)N(Cc1ccccc1)Cc1ccccc1)c1ccccc1F	none
Cc1oc2c(O)c(O)ccc2c(=O)c1-c1cnn(-c2ccccc2)c1	Mcl1-Noxa inh 56
Nc1nc2c(s1)CCc1c-2cnn1-c1ccccc1	eIF4E-4G inh 39.4
CCCCN(C(=O)CSc1nnc(Nc2ccc(C)c(C)c2)s1)c1c(N)n(Cc2ccccc2)c(=O)[nH]c1=O	none
O=C1C(Cl)=C(Nc2ccc3cn[nH]c3c2)C(=O)c2ccccc21	Mcl1-Noxa inh 93 (no result: Bim-Mcl-1)
CCc1nnc(NC(=O)c2ccc(-c3ccc([N+](=O)[O-])cc3Cl)o2)s1	Mcl1-Noxa inh 59, Mcl1-Bid inh 66
CCCn1nc(NC(=O)c2cccs2)c2cc3ccccc3nc21	14-3-3 Bad PPI 76.8[fluorescence artefact?]
COc1ccc(C(CC(=O)O)NC(C)=O)cc1OC (centres undefined)	none
CC(=O)n1cc(-c2ccncc2)c2ccccc21	none
CC(C)c1ccc(/C=N/NC(=O)c2ccccn2)cc1	eIF4E-4G inh 55 (no result: Bim-Mcl-1)
CC1=NOC(=O)/C1=C\c1ccc(-c2ccc(Br)cc2C(=O)O)o1	none
Cc1ccc(C)c(OCC(=O)Nc2ccc3c(c2)OCO3)c1C	Mcl1-Bid inh 85.0
COc1ccccc1C(=O)NNC(=S)NC(=O)c1sc2ccccc2c1Cl	none
CCn1c(SCC(=O)N/N=C/C=C/c2ccco2)nnc1-c1ccccc1	none
O=C(N/N=C/c1cc(Br)c(Br)o1)c1ccc2c(c1)OCCO2	Mcl1-Noxa inh 57 (no result: Bim-Mcl-1)
NC(=O)N=Nc1c2[nH]c3ccccc3nc-2c2ccccc12	none (no result: Bim-Mcl-1)
CCS(=O)(=O)c1ccc2oc(SCC(=O)N3CCCCC3)nc2c1	none
COc1ccc(NC(=O)c2noc3c2CCC3)cc1	none
CN(C)c1nc(Nc2ccccc2)nc(N(C)C)n1	14-3-3 Bad PPI 80
O=C(CSc1nc(-c2ccccc2)cs1)NC(=O)NCc1ccco1	none
CCN1CCN(CC(=O)Nc2nc3ccc(OC)cc3s2)CC1	14-3-3 Bad PPI 79[fluorescence artefact?]
O=C(O)CCC(=O)N1N=C(c2ccc(Br)cc2)CC1c1cccs1 (centres undefined)	14-3-3 Bad PPI 82
O=C(NC1CCCC1)c1cnc2n(c1=O)CCS2	eIF4E-4G inh 95[fluorescence artefact?]
CC1CCCCN1C(=S)NC(=O)c1cccs1 (centres undefined)	eIF4E-4G inh 92 (no result: Bim-Mcl-1)
